Reference: PubChem BioAssay (Tox21)
Inconclusive results are not listed. Active and inactive are the calls of the source. Unless noted, calls come from the whole dose curve; as a rule, active = well fitted curve in the direction sought with a large enough effect in the repeat runs; inconclusive = weak or mixed curves; inactive = no such curve, though single readings can be large; an effect the other way counts as inactive or inconclusive.

Experiments:
[1] = qHTS assay to identify small molecule antagonists of the peroxisome proliferator-activated receptor delta (PPARd) signaling pathway - cell viability counter screen (AID 743213); note: nearly all actives have a fitted effect of over 50% in size; note: potency is the fitted concentration of half-maximal effect
In short: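 PPARd-bla HEK293H cells were treated with compounds plus agonist L165041 (300 nM final) for 17 h at 37 C. Viability was then read in the same wells by CellTiter-Glo luminescence after 30 min at room temperature.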

[2] = biological target: Bile acid receptor (Homo sapiens) (UniProt Q96RI1); test: qHTS assay to identify small molecule antagonists of the farnesoid-X-receptor (FXR) signaling pathway (AID 743217; active = well fitted inhibition curve with a large enough effect in the signal ratio in the repeat runs, not every such curve was filed as active; the % refers to the signal ratio)
In short: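 In this cell-based antagonist screen, inhibition of CDCA-driven (50 uM final) UAS-beta-lactamase expression in HEK 293T cells was measured by FRET fluorescence following 16 h compound exposure at 37 °C.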

[3] = qHTS assay to identify small molecule agonists of the farnesoid-X-receptor (FXR) signaling pathway - cell viability counter screen (AID 743218); note: nearly all actives have a fitted effect of over 45% in size; note: potency is the fitted concentration of half-maximal effect
In short: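 After 16 h at 37 C with test compounds, FXR-bla HEK 293T cells were given LiveBLAzer B/G substrate for 2 h at RT and then CellTiter-Glo; luminescence was taken after 30 min.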

[4] = biological target: Bile acid receptor (Homo sapiens) (UniProt Q96RI1); test: qHTS assay to identify small molecule agonists of the farnesoid-X-receptor (FXR) signaling pathway (AID 743220; active = well fitted activation curve with a large enough effect in the signal ratio in the repeat runs, not every such curve was filed as active; the % refers to the signal ratio)
In short: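 Beta-lactamase reporter under UAS control in GeneBLAzer FXR HEK 293T cells (5000/well) measured with LiveBLAzer FRET substrate after 2 h at room temperature. Compound exposure lasted 16 h at 37C.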

[5] = qHTS assay to identify small molecule antagonists of the farnesoid-X-receptor (FXR) signaling pathway - cell viability counter screen (AID 743221; active = well fitted cell-killing curve with a large enough effect in the repeat runs, not every such curve was filed as active; note: nearly all actives have a fitted effect of over 50% in size; note: potency is the fitted concentration of half-maximal effect)
In short: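 In GeneBLAzer FXR-UAS-bla HEK 293T cells stimulated with 50 uM chenodeoxycholic acid (final), compounds acted for 16 h at 37 C. Viability was assessed afterwards by CellTiter-Glo luminescence.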

[6] = biological target: Vitamin D3 receptor (Homo sapiens) (UniProt P11473); test: qHTS assay to identify small molecule agonists of the vitamin D receptor (VDR) signaling pathway (AID 743222; calls by dose curve)
In short: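 VDR-bla cells were seeded, left 4 h, treated with compounds in DMSO for 16 h, incubated 2 h at RT with B/G FRET substrate, and read for fluorescence.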

[7] = biological target: Vitamin D3 receptor (Homo sapiens) (UniProt P11473); test: qHTS assay to identify small molecule antagonists of the vitamin D receptor (VDR) signaling pathway (AID 743223; active = well fitted inhibition curve with a large enough effect in the signal ratio in the repeat runs, not every such curve was filed as active; the % refers to the signal ratio)
In short: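 Agonist 1alpha,25-dihydroxyvitamin D3 (3 nM in well) was added with each compound to VDR-bla cells preincubated 4 h. Cells stood 16 h at 37C, then FRET substrate 2 h at room temperature; fluorescence intensity recorded.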

[8] = qHTS assay to identify small molecule agonists of the vitamin D receptor (VDR) signaling pathway - cell viability counter screen (AID 743224); note: nearly all actives have a fitted effect of over 50% in size; note: potency is the fitted concentration of half-maximal effect; for activity change, negative = cytotoxicity: series mostly up to about 63 µM
In short: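 Here cell health was gauged by luminescent ATP detection (CellTiter-Glo, 30 min RT) in VDR-bla cells that had been incubated with test compounds for 16 h at 37C and 5% CO2.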

[9] = biological target: Peroxisome proliferator-activated receptor delta (Homo sapiens) (UniProt Q03181); test: qHTS assay to identify small molecule antagonists of the peroxisome proliferator-activated receptor delta (PPARd) signaling pathway (AID 743215; active = well fitted inhibition curve with a large enough effect in the signal ratio in the repeat runs, not every such curve was filed as active; the % refers to the signal ratio;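 note: cells stimulated with agonist L165041 at 300 nM final during compound exposure; series mostly up to about 62 µM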)
In short: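 With L165041 present at 300 nM final, compounds were incubated 17 h at 37 C on PPARd UAS-bla HEK293H cells. A FRET-based beta-lactamase substrate was then applied for 2 h at room temperature and fluorescence intensity recorded.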

[10] = biological target: Peroxisome proliferator-activated receptor delta (Homo sapiens) (UniProt Q03181); test: qHTS assay to identify small molecule agonists of the peroxisome proliferator-activated receptor delta (PPARd) signaling pathway (AID 743212; calls by dose curve)
In short: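 A PPARd-bla HEK293H line with beta-lactamase under an Upstream Activator Sequence is treated with compounds at 37 C. Substrate loading for 2 h at room temperature precedes the fluorescence measurement.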
% is set by controls: 0 for no effect and ±100 for the full control effect.

Sequence of Vitamin D3 receptor (Homo sapiens) (P11473 whole entry, looked up): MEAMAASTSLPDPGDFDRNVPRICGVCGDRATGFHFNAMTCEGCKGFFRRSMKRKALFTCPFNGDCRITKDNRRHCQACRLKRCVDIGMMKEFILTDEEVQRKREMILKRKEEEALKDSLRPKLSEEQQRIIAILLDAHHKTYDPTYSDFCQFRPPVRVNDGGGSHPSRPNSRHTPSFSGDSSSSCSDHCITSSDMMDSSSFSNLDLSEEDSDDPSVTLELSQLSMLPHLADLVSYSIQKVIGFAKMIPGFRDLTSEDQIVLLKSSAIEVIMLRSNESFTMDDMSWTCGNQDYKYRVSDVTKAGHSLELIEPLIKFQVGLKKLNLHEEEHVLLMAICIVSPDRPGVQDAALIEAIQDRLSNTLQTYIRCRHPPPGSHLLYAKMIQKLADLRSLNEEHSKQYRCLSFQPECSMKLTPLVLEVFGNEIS
Sequence of Bile acid receptor (Homo sapiens) (Q96RI1 whole entry, looked up): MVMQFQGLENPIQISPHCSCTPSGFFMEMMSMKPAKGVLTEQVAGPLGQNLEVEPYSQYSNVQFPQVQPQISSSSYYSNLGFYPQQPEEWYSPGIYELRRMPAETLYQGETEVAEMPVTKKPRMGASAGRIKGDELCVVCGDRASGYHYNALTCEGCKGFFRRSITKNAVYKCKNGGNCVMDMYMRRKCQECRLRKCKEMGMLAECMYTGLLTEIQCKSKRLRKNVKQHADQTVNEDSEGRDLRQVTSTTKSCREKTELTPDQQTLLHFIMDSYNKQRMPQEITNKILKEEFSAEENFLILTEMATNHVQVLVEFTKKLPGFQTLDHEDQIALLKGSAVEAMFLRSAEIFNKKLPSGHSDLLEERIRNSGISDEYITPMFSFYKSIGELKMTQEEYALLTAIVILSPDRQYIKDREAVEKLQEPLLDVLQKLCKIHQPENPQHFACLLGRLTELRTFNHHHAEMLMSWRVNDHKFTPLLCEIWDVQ
Sequence of Peroxisome proliferator-activated receptor delta (Homo sapiens) (Q03181 whole entry, looked up): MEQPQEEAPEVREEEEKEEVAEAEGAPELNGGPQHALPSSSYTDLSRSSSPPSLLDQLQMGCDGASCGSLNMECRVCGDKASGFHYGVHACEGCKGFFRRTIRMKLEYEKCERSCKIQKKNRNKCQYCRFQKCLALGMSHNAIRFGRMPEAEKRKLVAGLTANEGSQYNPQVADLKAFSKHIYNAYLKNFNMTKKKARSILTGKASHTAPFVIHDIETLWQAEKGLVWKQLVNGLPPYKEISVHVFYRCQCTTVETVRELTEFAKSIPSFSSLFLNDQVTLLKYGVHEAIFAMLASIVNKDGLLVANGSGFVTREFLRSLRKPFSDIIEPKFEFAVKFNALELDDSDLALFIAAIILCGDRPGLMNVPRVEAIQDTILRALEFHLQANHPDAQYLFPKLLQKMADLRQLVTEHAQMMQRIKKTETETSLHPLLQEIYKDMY

O=P(O)(O)Oc1ccccc1
inactive: Potency [1] | outcome [2] | Potency [3] | Potency [4] | Potency [5] | outcome [6] | outcome [7] | Potency [8]

CC(C)(O)c1coc(S(=O)(=O)NC(=O)Nc2c3c(cc4c2CCC4)CCC3)c1
inactive: Potency [1] | outcome [2] | Potency [3] | Potency [4] | Potency [5] | outcome [6] | outcome [7] | Potency [8]

CN(C)CC/C=C1\c2ccccc2Sc2ccc(Cl)cc21
active: Potency [1] 13.3 µM | Potency [3] 23.7 µM
inactive: Potency [9] | outcome [6] | outcome [7]

O=C(/C=C/c1ccc([N+](=O)[O-])cc1)c1ccccc1
inactive: outcome [10] | Potency [9] | Potency [3] | Potency [5] | outcome [6] | Potency [8]

CC[C@H]1OC(=O)[C@H](C)[C@@H](O[C@H]2C[C@@](C)(OC)[C@@H](O)[C@H](C)O2)[C@H](C)[C@@H](O[C@@H]2O[C@H](C)C[C@H](N(C)C)[C@H]2O)[C@](C)(O)C[C@@H](C)CN(C)[C@H](C)[C@@H](O)[C@]1(C)O
inactive: outcome [10] | Potency [5] | outcome [6] | Potency [8]

CC(C)Cc1ccc(CC(=O)O)cc1
inactive: outcome [10] | outcome [2] | Potency [3] | Potency [4] | Potency [5] | outcome [6] | outcome [7]

COC(=O)Nc1nc2ccc(C(=O)C3CC3)cc2[nH]1
inactive: Potency [1] | Potency [9] | Potency [3] | Potency [5] | Potency [8]

CCC(Cl)CC(Cl)C(Cl)C(Cl)C(Cl)C(C)Cl (stereo unspecified)
inactive: activation [10] -9.79% [at 13.2 µM] | ratio activity, negative = inhibition [9] -24% [at 13.7 µM] | activity change, negative = cytotoxicity [5] -0.0192% [at 13.2 µM] | activity change, negative = cytotoxicity [8] -2.44% [at 13.2 µM]

Nc1ccc(N=Nc2ccc(N)cc2)cc1
inactive: outcome [10] | Potency [9] | Potency [3] | Potency [5] | outcome [6] | outcome [7] | Potency [8]

CC(=O)Oc1cccc(O)c1
inactive: Potency [1] | outcome [2] | Potency [3] | Potency [5] | outcome [7] | Potency [8]

CC(CN(CCN(CC(C)OCCO)CC(C)OCCO)CC(C)OCCO)OCCO (stereo unspecified)
inactive: outcome [10] | Potency [9] | Potency [3] | outcome [6] | outcome [7] | Potency [8]

CCCCCC
inactive: Potency [1] | outcome [2] | Potency [4] | Potency [5]

CC[C@@H](CO)NCCN[C@@H](CC)CO
inactive: outcome [10] | Potency [3] | Potency [5]

CCCCCCCCCCCC(=O)OCC(O)CO (stereo unspecified)
inactive: Potency [3] | Potency [5] | outcome [7]

CCCCCCCCCCCSCC(=O)O
inactive: Potency [5] | Potency [8]

O=C(NC(Cc1cc(=O)[nH]c2ccccc12)C(=O)O)c1ccc(Cl)cc1 (stereo unspecified)
inactive: Potency [1] | Potency [3] | Potency [5] | outcome [6]

CC[C@H]1OC(=O)[C@H](C)[C@@H](O[C@H]2C[C@@](C)(OC)[C@@H](O)[C@H](C)O2)[C@H](C)[C@@H](O[C@@H]2O[C@H](C)C[C@H](N(C)C)[C@H]2O)[C@](C)(O)C[C@@H](C)C(=O)[C@H](C)[C@@H](O)[C@]1(C)O
inactive: Potency [1] | Potency [3] | Potency [5] | outcome [6] | outcome [7] | Potency [8]

O=[N+]([O-])C1(Br)COCOC1
inactive: Potency [3] | Potency [4] | Potency [5] | outcome [6]

CCCCCCCCCCCCCCN(C)C
inactive: Potency [1] | Potency [3] | Potency [5] | outcome [6] | outcome [7]

CCCCCCCC(=O)Oc1c(Br)cc(C#N)cc1Br
inactive: Potency [5] | outcome [6] | outcome [7]

COC(OC)OC
inactive: Potency [1] | Potency [3] | Potency [5] | outcome [6] | outcome [7] | Potency [8]

CC1=CC[C@@]23C[C@@H]1C(C)(C)[C@@H]2CC[C@H]3C
inactive: Potency [1] | Potency [3] | Potency [5]

C[C@H](CS)C(=O)N1CCC[C@H]1C(=O)O
inactive: Potency [1] | Potency [3] | Potency [5]

CC(C)N=C=NC(C)C
inactive: Potency [1] | Potency [5] | outcome [7] | Potency [8]

CC(=O)OCC(C)C
inactive: Potency [1] | Potency [3] | Potency [5] | outcome [6] | outcome [7]

CC12CC3CC(C)(C1)CC(N)(C3)C2
inactive: Potency [1] | Potency [3] | Potency [5] | outcome [6] | Potency [8]

O[C@@H](CNC[C@H](O)[C@H]1CCc2cc(F)ccc2O1)[C@@H]1CCc2cc(F)ccc2O1
active: Potency [1] 23.7 µM | Potency [3] 13.3 µM | Potency [5] 29.8 µM | Potency [8] 21.1 µM

CC(C)C1CCC(C(=O)N[C@H](Cc2ccccc2)C(=O)O)CC1 (stereo partly specified)
inactive: Potency [5] | outcome [7] | Potency [8]

Nc1ccn([C@H]2CS[C@@H](CO)O2)c(=O)n1
inactive: Potency [1] | Potency [3] | Potency [5]

CCCCCCCC/C=C/C(=O)O
inactive: Potency [1] | Potency [3] | Potency [5] | outcome [6] | outcome [7] | Potency [8]

CN1CCCN(C(c2ccccc2)c2ccc(Cl)cc2)CC1 (stereo unspecified)
active: Potency [1] 26.6 µM | Potency [5] 26.6 µM

CCOC(=O)N1CCC(Nc2ccc(Cl)cc2N)CC1
inactive: Potency [1] | Potency [3] | Potency [5] | outcome [7] | Potency [8]

Cc1cc(CCCOc2c(C)cc(-c3noc(C(F)(F)F)n3)cc2C)on1
inactive: Potency [1] | Potency [5] | outcome [6] | outcome [7] | Potency [8]

CCCCCCOC(=O)CCCCC
inactive: Potency [1] | Potency [3] | Potency [5] | outcome [6] | outcome [7]

CCN(CC)CCOc1ccccc1C(=O)CCc1ccccc1
active: Potency [3] 11.9 µM
inactive: Potency [9] | outcome [2] | Potency [4] | outcome [6] | outcome [7]

COc1ccc(-c2cc(=S)ss2)cc1
inactive: Potency [1] | Potency [3] | Potency [5] | outcome [7] | Potency [8]

C[C@@H]1[C@H](O)[C@@H](C)/C=C/C=C\C=C\C=C\C=C\C=C\C=C\[C@H](O[C@@H]2O[C@H](C)[C@@H](O)[C@H](N)[C@@H]2O)C[C@@H]2O[C@](O)(C[C@@H](O)C[C@@H](O)[C@H](O)CC[C@@H](O)C[C@@H](O)CC(=O)O[C@H]1C)C[C@H](O)[C@H]2C(=O)O (stereo in doubt)
inactive: Potency [3] | Potency [5]

Nc1nc(-c2ccc([N+](=O)[O-])cc2)cs1
inactive: Potency [3] | Potency [5]

O=S(=O)(O)CO
inactive: Potency [1] | Potency [3] | Potency [5] | outcome [6] | outcome [7]

O=C(O)c1cccc(C[C@@H]2COc3ccc(OCc4nc5cc(F)ccc5s4)cc3[C@@H]2O)c1
inactive: Potency [1] | Potency [5] | outcome [6] | outcome [7]

CCOc1ncc(F)c(=O)[nH]1
inactive: Potency [1] | Potency [3] | Potency [5] | outcome [6] | outcome [7] | Potency [8]

CC(C)(C)NCC(O)COc1cccc2c1C[C@H](O)[C@H](O)C2 (stereo partly specified)
inactive: Potency [3] | Potency [5] | Potency [8]

CCOC(=O)c1c(N)sc2c1CCN(Cc1ccccc1)C2
inactive: Potency [1] | Potency [3] | Potency [5] | outcome [7] | Potency [8]

O=C1c2ccccc2C(=O)c2c(O)ccc(O)c21
inactive: Potency [1] | Potency [3] | Potency [5] | outcome [7]

CNc1c2c(nn1C)CCCC2
inactive: Potency [1] | Potency [5] | Potency [8]

CC(C)CC(O)CC(C)C
inactive: Potency [1] | Potency [5] | outcome [6] | outcome [7] | Potency [8]

CNS(=O)(=O)c1cc(C(=O)N2CCC(CCN3C4CCC3CC(n3c(C)nc5ccccc53)C4)(c3cccc(F)c3)CC2)c(Cl)cc1F (stereo unspecified)
active: Potency [1] 7.76 µM | Potency [3] 7.76 µM | Potency [5] 21.9 µM

O=C1NC(=O)c2cccc3cccc1c23
inactive: Potency [1] | outcome [2] | Potency [4] | outcome [6] | outcome [7] | Potency [8]

SCCc1cnccn1
inactive: Potency [1] | Potency [3] | Potency [5]

CCC1CCC(CCC(=O)O)C1 (stereo unspecified)
inactive: Potency [1] | outcome [2] | Potency [4] | Potency [5] | outcome [7]

CO[C@@H]1[C@@H](OC)[C@H](C)[C@@](O)(CC(=O)O)O[C@H]1[C@H](C)[C@H]1O[C@@]2(CC[C@@](C)([C@H]3CC[C@@](C)([C@@H]4O[C@@H]([C@H]5O[C@](C)(O)[C@H](C)C[C@@H]5C)C[C@@H]4OC4C[C@H](OC)[C@@H](OC)[C@H](C)O4)O3)O2)C[C@H](O)[C@H]1C (stereo partly specified)
active: Potency [1] 5.31 µM | Potency [3] 9.44 µM | Potency [5] 9.44 µM
inactive: Potency [4]

CC(C(=O)O)c1ccc(C(=O)c2cccs2)cc1 (stereo unspecified)
inactive: Potency [1] | Potency [3] | Potency [5] | outcome [6] | outcome [7] | Potency [8]
